B2AR arrestin: agonists driving beta-arrestin recruitment to human beta2-adrenergic receptor | 0.02% of 330,000 active | Potency, µM (series often up to 46.1 µM), actives largely listed as activators | AID 492947 | beta-arrestin recruitment to beta2AR, cell-based reporter; further: nearly all actives have a fitted effect of over 65% in size
TSHR antag: antagonists of human thyroid stimulating hormone receptor; activity change, negative = inhibition, % at 11.5 µM; TSHR-expressing cells, TSH-stimulated cAMP HTRF, 2 h; active compounds read low; P16473; 0.2% of 330,000 active;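 active means activity change below a set negative limit, meaning inhibition stronger than a set level, cut at about -70% in these data; inconclusive means activity change between two set negative limits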
Target sequence (P16473 whole entry, looked up): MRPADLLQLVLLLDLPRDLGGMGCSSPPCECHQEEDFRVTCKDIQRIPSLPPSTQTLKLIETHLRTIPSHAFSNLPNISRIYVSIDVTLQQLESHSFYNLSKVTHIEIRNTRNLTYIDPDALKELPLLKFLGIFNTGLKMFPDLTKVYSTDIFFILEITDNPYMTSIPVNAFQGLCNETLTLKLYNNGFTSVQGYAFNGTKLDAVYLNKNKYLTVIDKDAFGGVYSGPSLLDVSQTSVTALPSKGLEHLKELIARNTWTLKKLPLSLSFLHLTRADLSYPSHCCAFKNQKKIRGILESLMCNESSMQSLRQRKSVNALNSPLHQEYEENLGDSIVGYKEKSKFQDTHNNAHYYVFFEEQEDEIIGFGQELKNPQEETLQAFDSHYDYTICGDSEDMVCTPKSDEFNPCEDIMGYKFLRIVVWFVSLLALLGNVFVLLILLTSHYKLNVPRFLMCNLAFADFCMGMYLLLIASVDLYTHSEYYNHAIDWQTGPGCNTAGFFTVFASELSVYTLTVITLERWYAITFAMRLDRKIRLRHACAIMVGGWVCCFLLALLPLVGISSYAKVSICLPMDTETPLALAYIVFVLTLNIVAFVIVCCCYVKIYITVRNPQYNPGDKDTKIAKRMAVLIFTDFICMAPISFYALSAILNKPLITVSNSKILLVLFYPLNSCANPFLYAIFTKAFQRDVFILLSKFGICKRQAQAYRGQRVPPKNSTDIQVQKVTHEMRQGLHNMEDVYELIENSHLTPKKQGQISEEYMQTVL
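Cell-based HTRF cAMP assay; TSHR cells + compound, TSH EC80 (4nM final), 2 h, 37 deg C. Lysis with anti-cAMP cryptate and cAMP-d2, 30 min RT, read 665/620 nm.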
VP16 counter: counter-screen for ROR gamma inhibitors: Gal4-VP16 reporter | Drosophila S2 Gal4-VP16 UAS-luciferase, luminescence, 20 h | Potency, µM (series often up to 53.6 µM), usual class: inhibitors | 3.5% of 310,000 active | AID 2546;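 further: Gal4-VP16 expression switched on by copper sulfate through the metallothionein promoter; nearly all actives have a fitted effect of over 50% in size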
ELG1 DNA repair: blocks ELG1-dependent DNA repair in HEK293T cells | HEK293T ELG1-luciferase reporter, luminescence, 16 h; DNA damage induced by 5-fluorouridine | Potency, µM (highest dose often 46.1 µM), actives largely listed as inhibitors | 2.3% of 330,000 active | AID 504467; further: nearly all actives have a fitted effect of over 55% in size
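HEK293T cells expressing luciferase-tagged ELG1 (2,000/well) received 5-Fluorouridine plus compound or DMSO for 16 hr at 37 °C. Luciferase was read by ONE-Glo luminescence after 30 min at room temperature.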
RORgamma inh: inhibitors of mouse ROR gamma transcriptional activity. P51450. Drosophila S2 Gal4-RORgamma UAS-luciferase reporter, 20 h. Potency, µM (doses to about 53.6 µM), most hits filed as inhibitors. 5.4% of 310,000 active. AID 2551; further: nearly all actives have a fitted effect of over 60% in size
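ROR gamma transcriptional activity was tracked as Gal4-UAS luciferase output in stably transfected Drosophila Schneider cells, with compound added 1 hr before 700 uM copper sulfate induction and a 20 hr ambient-temperature incubation.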
Hits are given with their value; i = inactive; ? = inconclusive; nt = no result shown; [ ] = dose if it differs, or a comment. Compounds with a hit are over-represented: about 7.5% of the library has one in this group of screens. Unless noted, the call rests on the fitted dose curve; in most records, active means well fitted curve in the direction sought with a large enough effect; inconclusive means small, poorly fitted or top-dose-only effect, or another doubt; inactive means no such curve, though single readings can be large; an effect the other way counts as inactive or inconclusive.

SMILES | B2AR arrestin | TSHR antag | VP16 counter | ELG1 DNA repair | RORgamma inh
COc1cccc(C(=O)CC(=O)C(=O)Nc2ccc(C)cc2Cl)c1 | i | i | ? | i | ?
CCc1ccc2c(CN(CC)Cc3nc4ccccc4c(=O)[nH]3)cc(=O)oc2c1 | i | i | ? | ? | 8.9µM
CC(CCC#N)[N+](=O)[O-] (centres undefined) | nt | nt | i | nt | i
Cc1cccc(C)c1NC(=S)N/N=C/c1c(Cl)cccc1Cl | i | i | 2.51µM | i | 0.501µM
COC(=O)[C@H](COC(C)(C)C)NC(=O)O[C@@H]1C(=O)c2ccc(OC)cc2O[C@H]1c1cccc(C(F)(F)F)c1 | nt | nt | i | nt | i
O=C(c1ccco1)N1CCC[C@@]2(CCN(C(c3ccccc3)c3ccccc3)C2)C1 | nt | nt | ? | nt | i
CCC(C)Nc1nc(N)c([N+](=O)[O-])c(Nc2ccccc2OC)n1 (centres undefined) | i | i | i | i | i
O=P(O)(O)C(O)(Cc1cccnc1)P(=O)(O)O | nt | nt | i | nt | i[10 µM]
Cc1cccc(C(=O)NC(=S)N2CCc3ccccc3C2)c1 | i | i | 3.55µM | i | 1.41µM
Brc1ccc(-c2ccc(CNCc3ccccn3)o2)cc1 | i | i | ? | i | ?
CC(C)COc1ccc(CSCCNC(=S)Nc2ccccc2)cc1 | i | i | 3.2µM | i | 1.1µM
O=C(c1c(F)cccc1F)N1CCN(c2cccc(C(F)(F)F)c2)CC1 | i | i | 18µM | i | ?
COc1cc(NC(=O)C2=C(N3CCOCC3)/C(=C\c3ccc(Cl)cc3Cl)CC2)cc(OC)c1OC | i | i | i | 21µM | i
COc1cccc(-c2ncc3ccccc3c2COC(=O)c2ccc(C(F)(F)F)cc2)c1 | i | i | nt | 21µM | nt
COc1ccc(NC(=S)N2CCN(Cc3ccccc3)CC2)c(OC)c1 | i | i | i | i | i
CC(Oc1ccccc1)C(=O)N1CCN(C(=O)C(C)Oc2ccccc2)CC1 (centres undefined) | i | i | i | 6.51µM | i
CCNc1ncc2nc(-c3ccc(OC)cc3)c(=O)n(CCOC)c2n1 | nt | nt | i | nt | i
CC1(C)C(=O)NC(=O)N1Cc1ccccc1 | i | i | nt | i | nt
CCCc1ccc(-c2ccc(/C=C/C(=O)O)cc2)nc1 | i | i | ? | ? | 0.16µM
Cc1ccc(C(=O)N/N=C/c2ccc(-c3ccc(Br)cc3[N+](=O)[O-])o2)o1 | i | i | ? | ? | ?
Oc1ccccc1/C=N/Nc1nc2ccccc2o1 | 14.1µM | i | 3.98µM | ? | 0.501µM
Cc1ccc(Cn2c(C(C)Nc3nc(-c4ccc(C)cc4)cs3)nc3cc(Cl)c(Cl)cc32)cc1 (centres undefined) | i | i | i | i | 11.2µM
O=C(c1ccco1)N1CCC2(CC1)CN(C(c1ccccc1)c1ccccc1)C2 | nt | nt | i | nt | ?
O=C(CCc1ccccc1)Nc1nnc(-c2cccs2)o1 | i | i | 10µM | i | 6.31µM
Cc1cccc(N2CCN(C(=O)Cn3cnc4c3c(=O)n(C)c(=O)n4C)CC2)c1C | i | i | i | 21µM | i
SMILES | B2AR arrestin | TSHR antag | VP16 counter | ELG1 DNA repair | RORgamma inh
N#C/C(=C\c1ccc(N2CCOCC2)o1)c1ccccc1 | i | -82 | 20µM | ? | ?
CN(C(=O)COC(=O)c1ccc(Br)c(S(=O)(=O)N2CCOCC2)c1)C1CCCCC1 | i | i | nt | ? | nt
O=C(Cc1ccc(S(=O)(=O)N2CCOCC2)s1)N1CCN(S(=O)(=O)c2ccc(Cl)cc2)CC1 | i | i | nt | i | nt
CCOc1ccc(/C=C2/SC(=O)NC2=S)cc1 | i | ? | ? | ? | 11.2µM
CC(C)NC(=O)N(C)C[C@H]1Oc2c(NC(=O)Nc3ccccc3)cccc2C(=O)N([C@H](C)CO)C[C@@H]1C | i | i | nt | i | nt
CCOC(=O)c1sc(NC(=O)CSc2n[nH]c(-c3ccc(Cl)cc3Cl)n2)c(C#N)c1C | i | i | ? | ? | 11µM
COCCCNC(=S)Nc1cccc(SC)c1 | i | i | 11.2µM | i | 1.58µM
O=C(Nc1nc(-c2ccccn2)cs1)C1COc2ccccc2O1 (centres undefined) | i | i | 0.199µM | i | 0.891µM
CC1(C)Cc2c(sc3nc(SCC(=O)O)[nH]c(=O)c23)CO1 | i | i | i | i | i[10 µM]
O=C(NCCNc1ccc(Cl)cc1[N+](=O)[O-])c1ccccc1F | i | i | i | ? | i
Cn1ncc(SCc2ccccc2)c(Cl)c1=O | i | i | 16µM | 8.2µM | ?
C=CC[C@@H](CC(=O)N(CCO)Cc1ccccc1)C(=O)N[C@@H](C)COC(=O)[C@@H](CC=C)Cc1ccc(F)cc1 | i | i | nt | 18µM | nt
CC(C)C(=O)Nc1cccc(NC(=S)NC(=O)c2cccs2)c1 | i | i | ? | ? | i
CC(C)(C)C(=O)Nc1nnc(COc2ccc(Cl)cc2)s1 | i | i | ? | i | ?
Cc1cc(=O)oc2cc(O)cc(O)c12 | nt | nt | i | nt | i
O=C(O)c1ccccc1-c1ccc(C(F)(F)F)cc1 | nt | nt | i | nt | i
O=[N+]([O-])c1ccc(Sc2cccc3cccnc23)c([N+](=O)[O-])c1 | ? | i | 7.08µM | ? | 7.08µM
NC(=O)c1nsc(C(=O)N(c2ccc(F)cc2)C(C(=O)NCC2CCCO2)c2c[nH]c3ccccc23)c1N (centres undefined) | i | i | 16µM | i | i
CCCCCCCCCCCCCCCCn1cc[n+](Cc2ccccc2)c1C | nt | nt | 7.08µM | nt | ?
Cc1csc(N(C(=O)c2cccc(S(=O)(=O)N(C)C)c2)c2ccccc2)n1 | i | i | i | 15µM | i
O=C(CSc1n[nH]c(Cc2ccccc2)n1)Nc1ccccc1Br | i | i | i | i | i
FC(F)Oc1cccc(NC(=S)N2CCN(c3ccccn3)CC2)c1 | i | i | i | i | 7.08µM
COc1cc(Cl)c(S(=O)(=O)NCCCn2ccnc2)cc1Cl | i | i | i | i | i[1.91 µM]
N=C(N)c1ccc(OCCCCCOc2ccc(C(=N)N)cc2)cc1 (tested in a mixture with another compound) | nt | i | nt | nt | nt
CC(=O)c1c(C)[nH]c(C(=O)OCC(=O)Nc2ccc(Cl)c(S(=O)(=O)N(C)C)c2)c1C | i | i | ? | 12µM | i
SMILES | B2AR arrestin | TSHR antag | VP16 counter | ELG1 DNA repair | RORgamma inh
COc1ccc(C(=O)NC(CCSC)C(=O)NC2CC2)cc1 (centres undefined) | i | i | nt | i | nt
Cc1cccc(NC(=S)NCCc2c[nH]c3ccccc23)c1 | i | i | 1µM | i | 2.51µM
COc1cccc([C@@H]2Oc3ccc(OC)cc3C[C@H]2O)c1 | nt | nt | i | nt | i
COc1ccc(CCN(C)C(=O)c2cc(-c3ccccc3)nc3ccccc23)cc1OC | i | i | i | ? | ?
O=C(CCN1C(=O)/C(=C/c2ccccc2Cl)SC1=S)N1CCOCC1 | i | i | ? | ? | 7.08µM
COc1cccc(CNC(=S)Nc2cc(C)cc(C)c2)c1 | i | i | i[10 µM] | i | 4.47µM
Clc1ccccc1-c1cncnc1NCCN1CCOCC1 | nt | nt | i | nt | i
Cc1ccc(N(C)S(=O)(=O)c2cccc(C(=O)N(C)Cc3cnn(-c4ccccc4)c3)c2)cc1 | i | i | nt | 16.4µM | nt
COC(=O)c1ccc2c(=O)n(CCCCCC(=O)O)c(=S)[nH]c2c1 | i | i | 14µM | i | 7.1µM
O=C(c1ccco1)N1CCN(c2ncnc3sc4c(c23)CCC4)CC1 | i | i | i | 14.6µM | i[10 µM]
S=C(NCc1ccccc1Cl)Nc1ccccc1Cl | i | i | 2.8µM | i | 0.56µM
Cc1ccc(C(=O)O/N=C(\N)c2ccccn2)c(C)c1 | i | i | 6.3µM | ? | ?
